Data as given in ChEMBL document CHEMBL1157539, “Thousands of chemical starting points for antimalarial lead identification” (Nature, 2010).

Test system: Plasmodium falciparum
Experiment: GSK_TCMDC: Inhibition of Plasmodium falciparum 3D7 in whole red blood cells, using parasite LDH activity as an index of growth. Test compounds present at 2uM
Type: functional

`COc1ccc(CN2CCC(CNCc3cccc(-c4ccccc4)c3)CC2)cc1.O=C(O)C(F)(F)F` and `O=C(O)C(F)(F)F.c1cc(-c2ccc(CN3CCN(c4ccncc4)CC3)cc2)cc(-c2nc3ccccc3[nH]2)c1` are the same in Inhibition: 100% for the first, 100% for the second.

Work on `CCc1cn2c3c(cc(C(=O)N[C@@H](Cc4ccccc4)[C@H](O)CNCc4ccccc4)cc13)N(C)S(=O)(=O)CC2.O=CO` yielded an Inhibition of 98%.

Test system: Plasmodium falciparum
Experiment: GSK_TCMDC: Inhibition of Plasmodium falciparum Dd2 in whole red blood cells, using parasite LDH activity as an index of growth. Test compounds present at 2uM
Type: functional

Going from `Cc1ccc(OCC2CCN(c3ncc(C(=O)NCCCN4CCCC4=O)cc3Cl)CC2)cc1` to `O=C(/C=C/c1ccc(Cl)c(Cl)c1)NCCCCN1CCCN(C(=O)Nc2ccc(C(F)(F)F)cc2)CC1`, the Inhibition falls from 71% to 0%.

Going from `c1ccc(Oc2ccc(Nc3ccnc4cc(-c5ccc(CNCCN6CCOCC6)o5)ccc34)cc2)nc1` to `CN1CCN(CCc2ccc(N/C=C3\C(=O)Nc4ccc5ncccc5c43)cc2)CC1.Cl`, the Inhibition falls from 100% to 98%.

Compared with `Cc1ccc(Nc2nc(C)cc(Nc3cccc(NS(C)(=O)=O)c3)n2)cc1`, `CCC(C)NS(=O)(=O)c1ccc2nc(Nc3ccc(C)cc3)n([C@H](C)C(C)(C)C)c2c1` (some centres not stated) is higher in Inhibition: 8% for the first, 98% for the second.

First: COc1cccc(CN2CCC(N3CCc4cc(NC(=O)c5cc(C)on5)ccc43)C2)c1OC (configuration not stated)
Second: O=C(Nc1ccc(OC2CCN(Cc3ccsc3)CC2)c(Cl)c1)c1ccc(F)cc1.O=C(O)C(F)(F)F
The Inhibition of the first is higher: 92% for the first, 83% for the second.

Compared with `COc1ccc(CCNCCCCCNCCCc2ccc(Cl)cc2)cc1OC.Cl`, `CC(C)CCNCc1ccc(OCc2ccccc2COc2ccc(CNCCC(C)C)cc2I)c(I)c1.Cl` is higher in Inhibition: 2% for the first, 78% for the second.

Going from `CNC(=O)c1cnc(Nc2ccc(N3CCN(C)CC3)c(C)c2)nc1NC.Cl` to `O=C(Nc1cccc(F)c1)NC1CCN(c2ccnc3cc(Cl)ccc23)CC1.O=C(O)C(F)(F)F`, the Inhibition falls from 38% to 37%.

First: COc1ccc2nccc([C@@H](O)CN3CCC(NCc4nc5ccccc5s4)CC3)c2c1.O=C(O)C(=O)O
Second: CN1CCC(NCc2ccc(-c3ccc(S(=O)(=O)NCc4ccccc4)c(F)c3)cc2)CC1.O=C(O)C(F)(F)F
The Inhibition of the first is lower: 5% for the first, 89% for the second.

`O=S(=O)(Nc1cccc(CCN2CCC(N3CCCCC3)CC2)c1)c1ccc(-c2ccccc2)cc1` and `O=C(O)C(F)(F)F.c1cc(CN2CCc3ccccc3CC2)cc(-c2c[nH]c3nc(NC4CCCC4)ncc23)c1` are the same in Inhibition: 49% for the first, 49% for the second.

Going from `COc1ccc2ncc(C#N)c(CCN3CCC(NCc4ccc5c(n4)NC(=O)CS5)CC3)c2n1.Cl` to `COc1ccc(NC(=O)C2c3ccccc3C(=O)N(C3CCCC3)C2c2cccs2)cc1` (configuration not stated), the Inhibition rises from 17% to 75%.

First: O=c1c2c([nH]c3cc(Cl)ccc13)CCCC2
Second: Cc1[nH]c(C)c(-c2ccc(-c3ccc(C#N)cc3)nc2)c(=O)c1Br
The Inhibition of the first is lower: 73% for the first, 87% for the second.

Compared with `O=C(O)C(F)(F)F.c1ccc(CNCc2ccc(-c3cccc(-c4nc5ccccc5[nH]4)c3)cc2)cc1`, `N#Cc1cccc(CNC(=O)c2cccc(Nc3ccnc4ccc(F)cc34)c2)c1.O=C(O)C(F)(F)F` is lower in Inhibition: 78% for the first, 26% for the second.

First: FC(F)(F)c1cccc(N=C(S)NN=Cc2ccccn2)c1
Second: CC(C)CCN(Cc1cncn1Cc1cccc(C(F)(F)F)c1)C(=O)c1ccccc1C#N
The Inhibition of the first is higher: 99% for the first, 96% for the second.

Compared with `CCNc1cc(C(=O)N[C@@H](Cc2ccccc2)[C@H](O)CNCCC(C)c2ccccc2)cc(N2CCCC2=O)c1.O=C(O)C(F)(F)F` (some centres not stated), `CCCc1cc(=O)[nH]c(-n2nc(C)cc2NC(=O)CC(c2ccccc2)c2ccccc2)n1` is lower in Inhibition: 95% for the first, 88% for the second.

First: COc1ccc(CN(C)C(=O)CCNS(=O)(=O)c2ccc3c(c2)OCCCO3)cc1F
Second: CN(C)c1ccc(-c2csc(C(=O)NCC3CCN(Cc4ccc(C(C)(C)C)cc4)C3)c2)cc1.O=C(O)C(F)(F)F (configuration not stated)
The Inhibition of the first is higher: 94% for the first, 64% for the second.

Compared with `O=C(/C=C/c1ccc(C(F)(F)F)cc1)NCCCCCN1CCCN(C(=O)Nc2ccc(Cl)c(C(F)(F)F)c2)CC1`, `CN(C)CCC1CCCc2ccc(NC(=O)Nc3ccc(-c4ccncc4)c4ccccc34)cc21.Cl` (configuration not stated) is lower in Inhibition: 31% for the first, 27% for the second.

Compared with `CCC(NC(=O)c1ccccc1NC(=O)c1ccc(C)cc1)C(=O)OC` (configuration not stated), `CCc1nc2ccc(C(=O)OC)nc2n1Cc1ccc2oc(-c3ccccc3N)c(Br)c2c1` is lower in Inhibition: 86% for the first, 75% for the second.

Compared with `COc1c(Br)cc(Br)cc1C(C)=O`, `Cl.O=C(Nc1cccc(-c2nn3ncccc3c2-c2ccnc(Nc3cccnc3)n2)c1)c1c(F)cccc1F` is higher in Inhibition: 0% for the first, 70% for the second.
